From PubChem
Most compounds without a hit are left out; they make up all but 18% or so of the library.
LDHA inh: LDHA (human) enzyme inhibition; purified LDHA, NADH/diaphorase-resazurin fluorescence; stronger effect = lower value; P00338; AID 1347041; 480,000 tested, 0.15% active; activity change, % (values are at about 110 or 230 µM); in the data active = activity change below about -30%; inconclusive = mostly about -25% to -30%;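 also: plate controls were DMSO wells for no effect and wells without enzyme for full effect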
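Human LDH5 (2 nM) was incubated with 0.06 mM NADH and 0.2 mM pyruvate for 5 min at room temperature in Tris pH 7.4. Remaining NADH was coupled through diaphorase/resazurin, and resorufin fluorescence was read at 0 and 20 min.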
DT40 TDP1 no CPT: qHTS for Inhibitors of human tyrosyl-DNA phosphodiesterase 1 (TDP1): qHTS in cells in absence of CPT; DT40 Tdp1-/- hTDP1 cells, no CPT, ATP luminescence, 48 h; Potency, µM (highest dose often 46.2 µM), without a hit: at the highest dose activity change, negative = growth inhibition, hits mostly inhibitors; 420,000 tested, 15% active; AID 686978, 2013; also: potency is read from the fitted curve at half-maximal effect; nearly all actives have a fitted effect of over 55% in size
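Chicken DT40 Tdp1-/- cells complemented with human TDP1, screened without camptothecin (DMSO vehicle only), 400 cells/well. Compounds pin-transferred, cells incubated at 37 °C for at least 48 hr. Growth read as ATP-dependent luminescence (CellTiter-Glo, 30 min at RT).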
DT40 TDP1 CPT: growth inhibition of DT40 Tdp1-/-;hTDP1 cells with camptothecin (screen for TDP1 inhibitors) | 420,000 tested, 12% active | Potency, µM (titrated, usually from 46.2 µM), inactives show at the top dose activity change, negative = growth inhibition, usual class: inhibitors | chicken DT40 Tdp1-/-;hTDP1 cells + 20 nM CPT, ATP luminescence, 48 h | AID 686979; also: potency is read from the fitted curve at half-maximal effect; nearly all actives have a fitted effect of over 55% in size
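Cell growth measured by CellTiter-Glo luminescence after a minimum 48 h, 37 C compound exposure with 20 nM CPT in Tdp1-knockout DT40 cells stably expressing hTDP1, seeded 400/well; qHTS titration format.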
IL1B secr inh: inflammasome signaling inhibition, IL-1 beta readout; THP-1 LPS/ATP IL-1B secretion, AlphaLISA, 16 h; stronger effect = lower value; activity change, % at 57.5 µM; 360,000 tested, 4.7% active; AID 743279; in the data active = activity change below about -50%; inconclusive = mostly about -30% to -49%
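THP-1 cells pretreated 1 hr with compounds (up to 57.5 uM final), then stimulated with LPS (250 ng/mL final) plus ATP (1.25 mM final); secreted IL-1B measured by AlphaLISA after 16 hr, decreased signal indicating inhibition.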
Gal4-VP16 FLuc: Gal4-VP16 reporter inhibition counter-screen | Drosophila S2 Gal4-VP16 UAS-luciferase, luminescence, 20 h | Potency, µM (highest dose often 53.6 µM), for the others: at the top dose activity, negative = inhibition, hits mostly inhibitors | 310,000 tested, 3.5% active | AID 2546;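 also: Gal4-VP16 expression switched on by copper sulfate through the metallothionein promoter; potency is read from the fitted curve at half-maximal effect; nearly all actives have a fitted effect of over 50% in size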
RORgamma inh: inhibitors of mouse ROR gamma transcriptional activity; Drosophila S2 Gal4-RORgamma UAS-luciferase reporter, 20 h; Potency, µM (series often up to 53.6 µM), inactives show at the top dose activity change, negative = inhibition, usual class: inhibitors; 310,000 tested, 5.4% active; also: potency is read from the fitted curve at half-maximal effect; nearly all actives have a fitted effect of over 60% in size
Target sequence (P51450 whole entry, looked up, the tested form may be a part): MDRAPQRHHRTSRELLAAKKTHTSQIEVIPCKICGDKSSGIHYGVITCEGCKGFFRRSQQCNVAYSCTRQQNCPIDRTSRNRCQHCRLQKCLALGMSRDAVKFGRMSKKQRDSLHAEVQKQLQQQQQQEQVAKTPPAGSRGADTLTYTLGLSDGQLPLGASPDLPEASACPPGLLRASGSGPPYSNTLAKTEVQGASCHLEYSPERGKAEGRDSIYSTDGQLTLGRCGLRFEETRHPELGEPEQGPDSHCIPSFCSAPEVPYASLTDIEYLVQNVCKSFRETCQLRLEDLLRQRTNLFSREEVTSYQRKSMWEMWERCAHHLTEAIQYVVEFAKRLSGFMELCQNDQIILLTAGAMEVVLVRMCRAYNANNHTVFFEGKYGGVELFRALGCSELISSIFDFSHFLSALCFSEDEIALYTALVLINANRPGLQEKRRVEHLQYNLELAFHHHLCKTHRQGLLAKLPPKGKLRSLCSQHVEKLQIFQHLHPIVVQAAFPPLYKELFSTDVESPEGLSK
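A Gal4/UAS one-hybrid system in insect cells: metallothionein-promoter Gal4–ROR gamma fusion plus Photinus luciferase reporter. Copper sulfate 700 uM final, 20 hr ambient incubation, luminescent detection after 10 min with reagent.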
* marks the source's active call; other numbers are inactive results; ? = inconclusive; . = no result given; [ ] = dose if it differs, or a comment. Unless noted, calls follow the shape of the dose curve; as a rule, active = well fitted curve in the direction sought with a large enough effect; inconclusive = small, poorly fitted or top-dose-only effect, or another doubt; inactive = no such curve, though single readings can be large; an effect the other way counts as inactive or inconclusive. Unless noted, % is scaled to controls: 0 for no effect and ±100 for the full control effect.

SMILES	LDHA inh	DT40 TDP1 no CPT	DT40 TDP1 CPT	IL1B secr inh	Gal4-VP16 FLuc	RORgamma inh
COC(=O)c1ccc2nc(NC(=O)CCS(=O)(=O)c3ccccc3)sc2c1	-2	9.2µM*	8.2µM*	15	-17%	0%
Cc1cc2c(cc1C)CSC(c1cc(Br)ccc1O)SC2	-1	.	.	.	.	.
CCc1ccccc1N(CC)C(=O)c1cn(C)c(=O)c2cc(OC)c(OC)cc12	-1	?	-12%	0	-3%	42%
CC(C)(C)n1nnnc1C(CCc1ccccc1)N1CCN(C/C=C/c2ccccc2)CC1 (stereo not drawn)	-1	15µM*	?	-27	.	.
Cc1cc(S(=O)(=O)N(Cc2ccc(C(C)C)cc2)CC2CCCO2)ccc1-n1cnnn1 (stereo not drawn)	2	-25%	?	-79*	-3%	2%
CC(=O)Nc1ccc(OCCCN2CCC(C(O)(c3ccccc3)c3ccccc3)CC2)cc1	-4	?	?	8	.	.
Cc1ccc(C)c(NC(=O)CN2CCN(S(=O)(=O)c3cccs3)CC2)c1	-3	.	.	.	.	.
Cc1ccc(C(=O)NCC(=O)N(C)Cc2ccc(-c3ccc(Br)cc3)o2)cc1	3	.	.	.	.	.
Cc1ccc(Cn2c(C(=O)O)c(CNCc3ccc(C)o3)c3ccc(C)cc32)cc1	5	?	?	.	.	.
Cc1cccc(N(C)C(=O)c2cnc(N3CCOCC3)c3ccccc23)c1	1	.	.	.	.	.
Cc1c(=O)n(OCc2ccc(Cl)cc2)c2ccccc2[n+]1[O-]	1	6.5µM*	-10%	16	-17%[10 µM]	-1%
O=C(O)c1ccnc(C2CCCC/C2=N\O)c1 (stereo not drawn)	6	.	.	.	.	.
O=S1(=O)C[C@H](N2CCN(c3ncccn3)CC2)[C@@H](S(=O)(=O)c2ccccc2)C1	4	.	.	.	.	.
OC1(c2cccnc2)CCN(Cc2ccc3c(c2)CN(Cc2cc4ccccc4s2)CCO3)CC1	.	16µM*	-2%[9.04 µM]	.	.	.
O=C(OC1CCCCC1=O)c1ccccc1I (stereo not drawn)	-1	.	.	.	.	.
CCOC(=O)c1cc(C#N)c(N2CCN(c3ccccn3)CC2)nc1-c1ccccc1	-1	21µM*	?	-22	-14%	39%
COc1ccc(CN2C(=O)C(C)N(C(=O)c3c(F)cccc3F)c3ccccc32)cc1 (stereo not drawn)	1	8.2µM*	13µM*	8	0%	2%
O=C(O)CNS(=O)(=O)c1cccnc1	5	.	.	.	.	.
CCCCCOc1ccc(/C=C/C(=O)Nc2sc3c(c2C(=O)OCC)CCC3)cc1OC	-6	?	-5%	.	.	.
CN(C)C1=NC[C@H](Cc2ccccc2)N1CC1CCC(C(C)(C)C)CC1 (stereo partly drawn)	-5	13µM*	21µM*	-26	-8%	-5%
CCCOc1ccc(Cc2c(Cl)nc(SC)nc2OC)cc1	1	-19%	9%	42	-14%	41%
Cc1ccc(-n2cc(CN3CCN(Cc4nccn4C)CC3)c(-c3cccc(C)c3)n2)cc1	4	?	?	-57*	-4%	10µM*
Cc1cc(Cl)ccc1-c1ccc(C=O)o1	0	.	.	.	.	.
COc1ccc(N(CC(=O)NCCSCc2ccccc2C)S(=O)(=O)c2ccccc2)cc1	-1	16µM*	16µM*	-19	-18%	-9%
CC(=O)c1ccc(NC(=O)c2c3c(nc4ccccc24)C(=O)N(C2CCCCC2)C3)cc1	-6	21µM*	21µM*	.	.	.
SMILES	LDHA inh	DT40 TDP1 no CPT	DT40 TDP1 CPT	IL1B secr inh	Gal4-VP16 FLuc	RORgamma inh
O=C(c1cc(Br)ccc1Cl)N(C1CCCCC1)C1CCCCC1	2	.	.	.	.	.
Cc1ccc(Cn2c(C(=O)O)c(CNCc3ccc(OC(C)C)cc3)c3ccc(C)cc32)cc1	-4	?	16µM*	.	.	.
COC(=O)c1ccccc1NC(=O)CC(=O)Nc1ccccc1C(=O)OC	-5	?	-21%	5	-5%	17%
CCN1C(=O)[C@@H]2[C@@H](c3ccc(-c4cc(C(C)=O)cs4)cc3)N3CCC[C@@]3(C(=O)OC)[C@@H]2C1=O	-3	?	?	5	.	.
C(=C\c1ccccc1)/CN1CCN(C(c2nnnn2Cc2ccccc2)C2CC2)CC1 (stereo not drawn)	0	16µM*	16µM*	?	.	.
CCc1cc(-c2[nH]ncc2-c2ccc3c(c2)OCO3)c(O)cc1O	2	11µM*	18µM*	-89*	-7%	-28%
COC(=O)c1cccc(NC(=O)c2ccc3c(c2)C(=O)N(CC2CCCO2)C3=O)c1 (stereo not drawn)	-9	-8%	-8%	-7	-2%	27%
Cc1ccc(C)c(N2CCN(CCCNC(=O)Cn3c(=O)c4cccn4c4cccnc43)CC2)c1	-7	?	21µM*	?	-2%	2%
Nc1nnc(CC(=O)N/N=C/c2ccc(-c3ccccc3Cl)o2)s1	-5	12%	12%	-22	-10%	20%
CCN(CC)CCNc1nc(C(F)(F)F)nc2c1nnn2Cc1ccccc1	-2	?	-20%	-60*	.	.
Cc1ccc(NC(=S)Nc2cccc3ccccc23)cc1	4	-12%	-28%	30	5.6µM*	2µM*
COc1ccc(-n2cc(CNC3CCC(O)CC3)c(-c3cccc(F)c3)n2)cc1 (stereo not drawn)	-3	21µM*	21µM*	-28	-14%	3%
C#CC(C)(CC)NC(=O)c1ccccc1C(=O)O (stereo not drawn)	-18	.	.	.	.	.
Cc1scc(C(=O)NCc2ccccn2)c1C	7	.	.	.	.	.
COc1ccc(C2CC(=O)c3cc(-c4nc(-c5ccc(Cl)cc5)c(C)s4)c(=O)[nH]c3C2)cc1 (stereo not drawn)	-3	1.8µM*	?	.	.	.
Cc1cc(C)c(C#N)c(SCC(=O)c2cccs2)n1	-1	?	-23%	-98*	-5%	38%
COc1ccc(S(=O)(=O)N(Cc2ccc(OC)c(OC)c2)Cc2ccco2)cc1	-2	18µM*	23µM*	-14	?	?
COc1cc2[nH]cc(C(=O)NCCc3ccccc3)c(=O)c2cc1OC	-2	?	?	-7	3%	?
COc1ccccc1-c1c(C)nn2c(SCC(=O)NCc3cccnc3)cc(C)nc12	10	.	.	.	.	.
COc1ccccc1N1CCN(C(=O)COc2cc(C)ccc2C)CC1	1	16µM*	?	-3	-5%	-2%
Cc1cc2c(cc1S(=O)(=O)N(C)C1CCCCC1)OCC(=O)N2	4	23µM*	?	36	4%	0%
Cc1ccc2cc(C(=O)NCC3COc4ccccc4O3)c(C)nc2c1 (stereo not drawn)	0	.	.	.	.	.
CCOc1ccccc1NC(=O)CN1C(=O)COc2ccc(S(=O)(=O)N3CCCCC3)cc21	-7	23µM*	21µM*	.	.	.
